This is part of a sample that, as a whole, favours compounds with a hit. Of some 83,000 tested, about 20% had one in any assay.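 A percent growth of 40 corresponds to 60% growth inhibition; 0 means no net growth; -100 means all cells died. Active threshold: below 10.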 Values without a mark were called inactive. Active and inactive are the calls of the source.
Key:
Assay in all cases: NCI-60 one-dose screen, 48 h (100 = growth as untreated, 0 = no growth, -100 = all killed)
Conditions in all cases: 10 µM unless noted
SK-MEL-2 melanoma = test system: SK-MEL-2 melanoma
EKVX NSCLC = test system: EKVX NSCLC
SN12C renal = test system: SN12C renal
UO-31 renal = test system: UO-31 renal
TK-10 renal = test system: TK-10 renal
ACHN renal = test system: ACHN renal
CAKI-1 renal = test system: CAKI-1 renal
A498 renal = test system: A498 renal
CCRF-CEM leukemia = test system: CCRF-CEM leukemia
MOLT-4 leukemia = test system: MOLT-4 leukemia
SR leukemia = test system: SR leukemia
RPMI-8226 leukemia = test system: RPMI-8226 leukemia
OVCAR-8 ovarian = test system: OVCAR-8 ovarian
OVCAR-5 ovarian = test system: OVCAR-5 ovarian
OVCAR-4 ovarian = test system: OVCAR-4 ovarian
SK-OV-3 ovarian = test system: SK-OV-3 ovarian
IGROV1 ovarian = test system: IGROV1 ovarian
OVCAR-3 ovarian = test system: OVCAR-3 ovarian
HS 578T breast = test system: HS 578T breast
NCI/ADR-RES ovarian = test system: NCI/ADR-RES ovarian

Structure (SMILES) | growth (SK-MEL-2 melanoma) | growth (EKVX NSCLC) | growth (SN12C renal) | growth (UO-31 renal) | growth (TK-10 renal) | growth (ACHN renal) | growth (CAKI-1 renal) | growth (A498 renal) | growth (CCRF-CEM leukemia) | growth (MOLT-4 leukemia) | growth (SR leukemia) | growth (RPMI-8226 leukemia) | growth (OVCAR-8 ovarian) | growth (OVCAR-5 ovarian) | growth (OVCAR-4 ovarian) | growth (SK-OV-3 ovarian) | growth (IGROV1 ovarian) | growth (OVCAR-3 ovarian) | growth (HS 578T breast) | growth (NCI/ADR-RES ovarian)
COc1cccc(/C=C/C(=O)c2cc3c(N)c(C(=O)Nc4cccc5ccccc45)sc3nc2C)c1 | 24.2% | 39.9% | -27.9% (active) | 16.9% | 32% | 35% | 17.2% | 4.07% (active) | 7.04% (active) | 16.8% | 12.5% | -18.9% (active) | 3.72% (active) | 15.8% | 56.8% | 56.2% | -3.98% (active) | -17% (active) | 15% | 4.18% (active)
COc1ccc(/C=C/C(=O)c2ccc(NC(=O)CSc3nc4c([nH]3)c(=O)n(C)c(=O)n4C)cc2)cc1OC | 110% | 88.5% | 85.3% | 90.8% | 97.9% | 94.4% | 84.7% | 71.7% | 66% | 72.4% | 36.6% | 85.9% | 89.7% | 83.9% | 72.6% | 102% | 71.3% | 70% |  | 96.1%
COc1ccc(C(=O)/C=C/c2ccc(Cl)cc2)cc1S(=O)(=O)Nc1c(N)nc(SC)[nH]c1=O | 95.8% | 85.2% | 16.8% | 51.6% | 79.6% | 82.1% | 68.5% | 80.9% | 9.03% (active) | 59.8% | 9.2% (active) | 10% | 10.8% | 86.3% | 66.7% | 97.4% | 40.1% | 10.1% | 81.4% | 97.5%
COc1ccc(/C(C)=C(/c2ccc(OCCCN(C)C)cc2)c2ccc(OC(=O)c3ccccc3)cc2)cc1 | 90.9% | 74.5% | 79.1% | 45.1% | 87.8% | 111% | 89.7% | 91.5% | 64.3% | 54.2% | 9.15% (active) | 62.6% | 91.6% | 88.1% | 99.8% | 90.8% | 93.6% | 69.5% | 55.4% | 86.4%
O=C1C(Nc2ccccn2)=C(I)C(=O)c2ncccc21 | -53.7% (active) | -7.46% (active) | -70.8% (active) | -97.7% (active) | -21.4% (active) | -36.1% (active) | 5.77% (active) | 68.2% | 3.29% (active) | -25.4% (active) | 2% (active) | -15.5% (active) | -15.3% (active) | -55.3% (active) | -53.3% (active) | -44.9% (active) | -67.5% (active) | -48.4% (active) | -10.1% (active) | -7.85% (active)
C[C@@H]1O[C@@H](O[C@@H]2C[C@H](c3ccc4c(c3O)C(=O)C3=C(C4=O)[C@@]4(O)C(=O)C[C@](C)(O)C[C@@]4(O)C=C3)O[C@H](C)[C@H]2O)CC[C@@H]1O[C@H]1C[C@@H](O)[C@H](O)[C@@H](C)O1 | 110% | 98% | 98.4% | 82.8% | 97.4% | 90.8% | 93.3% | 108% | 90.5% | 86.6% | 89.6% | 95.3% | 98.2% | 110% | 87.1% | 111% | 96.4% | 98.1% | 105% | 97%
O=C(Nc1ncc(Cc2ccccc2)s1)c1ccc2c(c1)OCCCO2 | 30.6% | 36.7% | 40.4% | 48.1% | 55.9% | 34% | 25.3% | -2.27% (active) | 16.2% | 21.4% | 7.17% (active) | 14.3% | 44.9% | 47.6% | 52.3% | 55.2% | 41.1% | -10.5% (active) |  | 9.35% (active)
O=C(NCc1cccc(CNC(=O)Nc2nc3ccccc3[nH]2)c1)Nc1nc2ccccc2[nH]1 | -11.8% (active) | 11% | -52.2% (active) | 62.6% | -32.7% (active) | 70.2% | 31.6% | -31% (active) | 30.3% | -16.1% (active) | 40.1% | -18.8% (active) | -52.3% (active) | -2.26% (active) | -75.7% (active) | -19% (active) | 13.7% | -42.3% (active) | -15.3% (active) | 83.3%
COC(=O)c1c2c(c(C)[n+]([O-])c1C)C(=O)C(NCc1ccc(OC)cc1)=CC2=O | 62.3% | 55% | 0.985% (active) | 65.3% | 102% | 40.1% | 48.5% | 113% | 20.7% | 0.904% (active) | 9.98% (active) | 23.6% | -15.2% (active) | 53% | -39.2% (active) | 99.2% | 8.2% (active) | -18.6% (active) | 84.8% | 10.1%
O=C1c2ccccc2C(=O)c2c1c(C(=O)NCc1ccccc1)c1ccccn21 | 87.8% | 105% | 107% | 89.8% | 97.2% | 103% | 91.7% | 95.6% | 90.2% | 96.3% | 90.9% | 95.8% | 93.9% | 111% | 105% | 102% | 97.8% | 116% | 97.9% | 103%
CCN1C(=O)N(CC)C2C1NN=c1s/c(=C3\C(=O)N(CCC(C)C)c4ccccc43)c(=O)n12 (configuration not stated) | 60.8% | 48.2% | 25.2% | 29.5% | 79.8% | 30.7% | 29.9% | -1.36% (active) | 13.7% | 20.7% | 16.7% | 17% | 9.81% (active) | 34.1% | 45.5% | 43.7% | 19.4% | 3.23% (active) |  | 8.98% (active)
N=c1c(S(=O)(=O)c2ccccc2)cc2c(=O)n3ccccc3nc2n1CC1CCCO1 (configuration not stated) | 112% | 107% | 96.8% | 56.4% | 114% | 103% | 85.2% | 84.1% | 109% | 102% | 106% | 109% | 116% | 89.8% | 99.9% | 99.3% | 102% | 108% | 104% | 98.7%
CN1CCN(Cc2ccc(NC(=O)c3cncc(C#Cc4cnc(N)c5ccc(F)cc45)c3)cc2C(F)(F)F)CC1 | -55.1% (active) | 42% | 13.2% | -3.87% (active) | 24.1% | 6.63% (active) | 19.7% | 25% | -8.78% (active) | 13.1% | -25.9% (active) | 4.27% (active) | 33.9% | 44.7% | 30.9% | -4.24% (active) | 0.192% (active) | 19.7% | 11.4% | 35.3%
CC1(C)N=C(N)N=C(N)N1c1ccc(CCCCc2ccccc2)c(Cl)c1 | 4.71% (active) | 53% | 11% | 49.5% | 15.9% | 18.8% | 14.1% | 54.5% | 13.2% | 1.8% (active) | -8.35% (active) | 4.29% (active) | 26.1% | 28.5% | 20.6% | 38.1% | -24.4% (active) | -10.6% (active) | 36.4% | 54.8%
